Among the data in the antibiotic and cytotoxicity screens of Wong et al. (2023) are cytotoxicity call values, retold here.

Molecules are shown by their SMILES. In all, about 39,000 compounds went through this assay and about 3,300 (8.5%) were called active. The entries come from a sample that favours actives as a whole.

The experiment concerns HepG2. As to the kind of experiment: cytotoxicity call (relative viability < 0.9). Conditions: 10 µM.
As for `COc1ccc(CCNC(=O)[C@@H]2c3ccccc3C(=O)N(CC34CC5CC(CC(C5)C3)C4)[C@H]2c2ccc(CO)cc2)cc1`, the cytotoxicity call is “inactive”.
In the case of `C[C@H]1CCCCO[C@H](CN(C)S(=O)(=O)c2ccc(Cl)cc2)[C@@H](C)CN([C@@H](C)CO)C(=O)c2cc(NC(=O)Nc3ccc(C(F)(F)F)cc3)ccc2O1` it was “inactive”.
Then `C[C@@H]1CCCCO[C@@H](CN(C)C(=O)C2CCCCC2)[C@H](C)CN([C@@H](C)CO)C(=O)c2cc(NC(=O)Nc3ccc(F)cc3)ccc2O1`, with “inactive”; and `Cc1csc2c(N3CCC(Cn4cc(C(C)(C)N)nn4)CC3)ncnc12`, with “inactive”.
With `C[C@@H]1CN([C@@H](C)CO)C(=O)c2cccc(NC(=O)Nc3ccc(C(F)(F)F)cc3)c2O[C@@H]1CN(C)Cc1ccc(Cl)c(Cl)c1`, the cytotoxicity call was “active”.
In the case of `C[C@H]1CN([C@@H](C)CO)C(=O)c2cc(NC(=O)Nc3ccc4c(c3)OCO4)ccc2O[C@@H]1CN(C)Cc1ccc(Cl)c(Cl)c1` it was “inactive”.
As for `COc1cccc(NC(=O)N[C@@H]2CC[C@H](CC(=O)N3CCN(C)CC3)O[C@@H]2CO)c1`, the cytotoxicity call was “inactive”.
For the compound `C[C@@H]1CN([C@H](C)CO)C(=O)Cc2cc(NC(=O)NC3CCCCC3)ccc2O[C@H]1CN(C)S(=O)(=O)c1cn(C)cn1`, the cytotoxicity call was “inactive”.
In the case of `COc1ccc(NC(=O)Nc2ccc3c(c2)C(=O)N([C@H](C)CO)C[C@H](C)[C@@H](CN(C)S(=O)(=O)c2ccccc2)OCCCC[C@@H](C)O3)cc1` it was “inactive”; in that of `COc1ccc(S(=O)(=O)Nc2ccc3c(c2)CC(=O)N([C@H](C)CO)C[C@@H](C)[C@H](CN(C)S(=O)(=O)c2cn(C)cn2)O3)cc1`, “inactive”.
Then `C[C@@H]1CCCCO[C@H](CN(C)Cc2ccc(C(F)(F)F)cc2)[C@H](C)CN([C@@H](C)CO)C(=O)c2cc(NS(=O)(=O)c3ccccc3)ccc2O1`, with “active”; and `Cc1noc(C)c1NC(=O)Nc1ccc2c(c1)C(=O)N([C@H](C)CO)C[C@@H](C)[C@@H](CN(C)C(=O)C1CCCCC1)OCCCC[C@H](C)O2`, with “inactive”; and `Oc1c(Cl)cc(Cl)c2cccnc12`, with “active”.
In the case of `COc1ccccc1CNC(=O)C[C@H]1C[C@H]2c3cc(NC(=O)Nc4ccc(C(F)(F)F)cc4)ccc3O[C@H]2[C@@H](CO)O1` it was “inactive”; in that of `C[C@H]1CN([C@@H](C)CO)C(=O)c2cccc(NC(=O)Nc3cccc4ccccc34)c2O[C@H]1CN(C)Cc1ccc(C(=O)Nc2ccccc2N)cc1`, “active”; in that of `C[C@@H]1CN([C@@H](C)CO)C(=O)c2cc(-c3cncnc3)cnc2O[C@@H]1CN(C)C(=O)Nc1ccc2c(c1)OCO2`, “inactive”.
Take `Cc1noc(C)c1NC(=O)Nc1ccc2c(c1)C(=O)N([C@@H](C)CO)C[C@@H](C)[C@H](CN(C)Cc1ccc(Cl)c(Cl)c1)O2`: the cytotoxicity call is “inactive”.
In the case of `C[C@@H]1CCCCO[C@H](CN(C)Cc2ccc3c(c2)OCO3)[C@H](C)CN([C@H](C)CO)C(=O)c2cc(NC(=O)NC3CCCCC3)ccc2O1` it was “inactive”; in that of `CNC[C@H]1Oc2c(NS(=O)(=O)c3cn(C)cn3)cccc2C(=O)N([C@@H](C)CO)C[C@@H]1C`, “inactive”; in that of `COc1ccc(CN(C)C[C@@H]2Oc3ccc(NS(=O)(=O)c4cn(C)cn4)cc3CC(=O)N([C@@H](C)CO)C[C@@H]2C)cc1`, “inactive”.
Then `CCOC(=O)C1CCN(C)CC1`, with “inactive”.
Then `CN(C)CCCNC(=O)C[C@H]1CC[C@H]2[C@@H](COc3ccc(NC(=O)c4ccccc4F)cc3C(=O)N2C)O1`, with “inactive”; and `OC[C@@H]1CCCO1`, with “inactive”; and `C=CCOC(=O)[C@H]1[C@@H]2C(=O)O[C@@H](c3ccccc3)[C@@H](c3ccccc3)N2[C@@H](c2ccc(OCCOC(=O)[C@H]3C[C@H]4C(=O)N[C@@H](CCCC[N+](C)(C)C)C(=O)N4[C@H]3c3ccc(O)cc3)cc2)[C@]12C(=O)Nc1ccc(I)cc12`, with “inactive”.
Regarding `C[C@H]1CN([C@@H](C)CO)S(=O)(=O)c2ccc(C#Cc3ccccc3)cc2O[C@H]1CN(C)S(=O)(=O)c1cn(C)cn1`, the cytotoxicity call was “inactive”.
In the case of `Cc1noc(C)c1S(=O)(=O)Nc1ccc2c(c1)C(=O)N([C@@H](C)CO)C[C@@H](C)[C@H](CN(C)C(=O)NC1CCCCC1)O2`, the cytotoxicity call was “inactive”.
In the case of `CC(C)CCC(=O)N1C[C@@H]2c3nc(N4CCOCC4)ncc3CS(=O)(=O)[C@H]2C1` it was “inactive”; in that of `CN(C)CCC(c1ccc(Br)cc1)c1ccccn1.O=C(O)C=CC(=O)O` (stereo not given), “active”.
In the case of `COc1ccccc1CNC(=O)C[C@@H]1CC[C@H]2[C@@H](COC[C@H](O)CN2C(=O)Nc2ccc(Cl)cc2)O1` it was “inactive”; in that of `C[C@H](CO)N1C[C@H](C)[C@H](CN(C)Cc2ccc(-c3ccccc3)cc2)Oc2ccc(NS(=O)(=O)c3ccc(Cl)cc3)cc2CC1=O`, “inactive”; in that of `CC(C)c1cc(C(C)C)c(CC(=O)NS(=O)(=O)Oc2c(C(C)C)cccc2C(C)C)c(C(C)C)c1`, “active”.
In the case of `C[C@H](CO)N1C[C@H](C)[C@@H](CN(C)CC2CC2)Oc2c(NS(=O)(=O)c3ccccc3)cccc2C1=O`, the cytotoxicity call was “inactive”.
Then `C[C@@H]1CCCCO[C@H](CN(C)Cc2ccc(C(F)(F)F)cc2)[C@H](C)CN([C@@H](C)CO)C(=O)c2cc(NC(=O)c3ccccc3)ccc2O1`, with “active”; and `CN(CC=CC#CC(C)(C)C)Cc1cccc2ccccc12.Cl`, with “inactive”.
Then `Cc1ccc(S(=O)(=O)Nc2ccc3c(c2)CC(=O)N([C@@H](C)CO)C[C@@H](C)[C@H](CN(C)Cc2ccc(-c4ccccc4)cc2)O3)cc1`, with “inactive”; and `C[C@H](CO)N1C[C@H](C)[C@H](CN(C)S(C)(=O)=O)Oc2ccc(NC(=O)Nc3ccc(C(F)(F)F)cc3)cc2CC1=O`, with “inactive”.
In the case of `C[C@@H]1CN([C@@H](C)CO)C(=O)Cc2cc(NS(=O)(=O)c3ccc(F)cc3)ccc2O[C@@H]1CN(C)S(=O)(=O)c1ccc(F)cc1` it was “inactive”.
With `Cc1ccc(S(=O)(=O)N(C)C[C@H]2OCCCC[C@@H](C)Oc3ccc(NC(=O)C4CCCCC4)cc3C(=O)N([C@@H](C)CO)C[C@H]2C)cc1`, the cytotoxicity call is “inactive”.
Then `COc1ccc(CN(C)C[C@@H]2OCCCC[C@@H](C)Oc3ccc(NC(=O)NC4CCCCC4)cc3C(=O)N([C@H](C)CO)C[C@@H]2C)cc1`, with “inactive”.
Then `COCC#Cc1cnc2c(c1)C(=O)N([C@H](C)CO)C[C@H](C)[C@@H](CN(C)C(=O)c1cnccn1)O2`, with “inactive”.
Then `c1ccc(CNC2CCCCC2)nc1`, with “inactive”.
For `O=C(CN1CCOCC1)NCC[C@@H]1CC[C@H](NC(=O)Nc2ccccc2)[C@@H](CO)O1`, the cytotoxicity call was “inactive”.
In the case of `Cc1cccc(NC(=O)CN2C(=O)CNC2=O)c1` it was “inactive”; in that of `Cc1noc(C)c1S(=O)(=O)N(C)C[C@H]1Oc2ccc(NC(=O)NC3CCCCC3)cc2CC(=O)N([C@H](C)CO)C[C@H]1C`, “inactive”.
In the case of `C[C@@H]1CCCCO[C@H](CN(C)S(=O)(=O)c2ccc(F)cc2)[C@@H](C)CN([C@H](C)CO)C(=O)c2cc(NC(=O)Cc3ccccc3)ccc2O1` it was “active”; in that of `Cc1ncc(NC(=O)c2cccc(C(F)(F)F)c2)cc1-c1cnc(OC2CCOCC2)c(N2CCOCC2)c1`, “inactive”.
Then `COc1ccc([Si](C)(C)[C@@H]2[C@@H](CCO)O[C@]3(C(=O)N(Cc4ccc(N5C(=O)c6ccccc6Oc6ccccc65)cc4)c4ccccc43)[C@H]2C)cc1`, with “active”; and `C[C@@H]1ON(c2ccc(I)cc2)[C@H](c2ccc(OC(=O)OC(C)(C)C)cc2)[C@H]1C(=O)N1C(=O)OC[C@H]1Cc1ccccc1`, with “inactive”; and `COc1ccc(/C=C2/NC(=O)NC2=O)cc1`, with “inactive”.
On to `CC(C)COC(=O)CNc1n[nH]c(=O)[nH]c1=O`, for which the cytotoxicity call is “inactive”.
Then `NCC[C@@H](Cc1ccccc1)c1ccc2c(c1)OCO2`, with “inactive”.
Regarding `C[C@H](CO)N1C[C@H](C)[C@H](CN(C)CC2CCCCC2)Oc2ccc(NC(=O)CCCCCC(=O)Nc3ccccc3N)cc2C1=O`, the cytotoxicity call is “active”.
Then `C[C@@H]1CCCCO[C@@H](CN(C)Cc2ccc(C(F)(F)F)cc2)[C@@H](C)CN([C@H](C)CO)C(=O)c2cc(N(C)C)ccc2O1`, with “inactive”.
Then `C[C@@H]1CN([C@@H](C)CO)C(=O)c2cc(NC(=O)CCCCCC(=O)Nc3ccccc3N)ccc2O[C@H]1CN(C)C(=O)Nc1cccc2ccccc12`, with “inactive”; and `O=C(C[C@@H]1CC[C@H]2[C@@H](COC[C@H](O)CN2C(=O)Nc2ccc(C(F)(F)F)cc2)O1)NCCc1ccncc1`, with “inactive”.
In the case of `Cc1ccc(S(=O)(=O)Nc2ccc3c(c2)C(=O)N([C@@H](C)CO)C[C@H](C)[C@@H](CN(C)S(C)(=O)=O)O3)cc1` it was “inactive”; in that of `C[C@@H]1CN([C@@H](C)CO)C(=O)Cc2cc(NC(=O)Nc3ccc(F)cc3)ccc2O[C@H]1CN(C)Cc1ccc(-c2ccccc2)cc1`, “active”; in that of `C[C@@H]1CCCCO[C@@H](CN(C)C(=O)c2ccccc2)[C@@H](C)CN([C@@H](C)CO)C(=O)c2cc(NC(=O)c3ccccc3)ccc2O1`, “inactive”.
Turning to `C[C@@H]1CN([C@@H](C)CO)C(=O)Cc2cc(NS(=O)(=O)c3cccs3)ccc2O[C@H]1CN(C)S(=O)(=O)c1ccc(F)cc1`, the cytotoxicity call was “inactive”.
